This is part of a sample that, as a whole, favours compounds with a hit. Of some 83,000 tested, about 20% had one in any assay.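 Activity criterion: percent growth below 10, measured after cells in 96-well plates were exposed to a single compound concentration for 48 hours.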 Values without a mark were called inactive. Activity calls are given as the source filed them.

From PubChem BioAssay (NCI) come the findings set out here.

Experiment in all cases: NCI-60 one-dose screen, 48 h (100 = growth as untreated, 0 = no growth, -100 = all killed)
Holding throughout (conditions): 10 µM

Test [1] has as its system SK-MEL-2 melanoma.
The subject of test [2] is EKVX NSCLC.
Test [3] relates to SN12C renal.
For test [4], the system named is UO-31 renal.
Test [5] deals with TK-10 renal.
Test [6] relates to ACHN renal.
Test [7] relates to CAKI-1 renal.
Test [8] deals with A498 renal.
Test [9] deals with CCRF-CEM leukemia.
The subject of test [10] is MOLT-4 leukemia.
Test [11] relates to SR leukemia.
The subject of test [12] is RPMI-8226 leukemia.
Test [13] deals with OVCAR-8 ovarian.
The subject of test [14] is OVCAR-5 ovarian.
In test [15] the test system is OVCAR-4 ovarian.
The test system of test [16] is SK-OV-3 ovarian.
Test [17] deals with OVCAR-3 ovarian.
For test [18], the system named is HS 578T breast.
The test system of test [19] is NCI/ADR-RES ovarian.
Test [20] concerns IGROV1 ovarian.

`CCOC(=O)Cn1c(=O)c2sc3ncccc3c2n2nnc(-c3ccccc3)c12`: the growth in test [1] was 103%; in test [2], 104%; in test [3], 97.4%; in test [4] it was 60.2%; in test [5], 132%; in [6], 95.5%. Further, the growth in test [7] was 93.4%; in test [8], 152%; in [9], 86.3%; in test [10] it was 89.6%; in [11] it was 93.5%; in test [12], 94.7%. Besides, the growth in test [13] is 102%; in test [14] it was 105%; in test [15], 101%; in test [16], 94%; in test [17] it was 120%; in [18] it was 112%. Besides, the growth in test [19] was 105%.

Consider `COc1cc(NC(=O)C2=C(N3CCOCC3)/C(=C/c3ccc(Cl)cc3)CC2)cc(OC)c1OC`, for which the growth was 85.4% in test [1]; 93.4% in test [2]; 83.4% in [3]; 72.8% in test [4]; 121% in test [5]; 93.5% in test [6]. Besides, the growth is 84.6% in test [7]; 98.3% in [8]; 39.8% in test [9]; 49.3% in test [10]; 35.1% in test [11]; 33.2% in test [12]. The growth is 72.7% in test [13]; 103% in [14]; 83.2% in [15]; 114% in [16]; 85.9% in test [17]; 95.2% in test [18]. Also, the growth in test [19] was 72.5%.

With `COc1cc(/C=C/c2cc(/C=C/c3ccc(O)c(OC)c3)nc(N)n2)ccc1O`, the growth in test [1] was -21% (active); in test [2] it was 22.2%; in test [3], 22.1%; in test [4], 3.16% (active); in test [5], 21.4%; in test [6], 13.5%. For the same compound, the growth in test [7] was 19.2%; in test [8], -56.9% (active); in test [9], 1.68% (active); in [10], 4.17% (active); in [11] it was -7.94% (active); in test [12], 2.88% (active). The growth in test [13] is 9.33% (active); in test [14], 5.83% (active); in test [15], 18.3%; in [16] it was -17.4% (active); in [20], 3.42% (active); in test [17] it was -7.57% (active). Besides, the growth was -0.999% (active) in test [18] and 39.3% in test [19].

As to `CCN(CC)c1ccc(/C=C2\SC(=O)C(Nc3nnc(-c4cccnc4SCc4ccccc4)o3)C2=O)cc1` (configuration not stated), the growth is 33.8% in [1]; 55.8% in test [2]; 61.4% in test [3]; 53.7% in [4]; 44.3% in test [5]; 51.2% in test [6]. Further, the growth in [7] is 41.2%; in test [8], 9.41% (active); in test [9], 50.6%; in test [10] it was 61.9%; in [11] it was 11.8%; in test [12] it was 23.4%. The growth in test [13] is 24.2%; in [14], 41.4%; in test [15] it was 38.6%; in test [16] it was 15.6%; in test [20], 56.5%; in [17], -13.5% (active). For the same compound, the results for the growth in test [18] and in test [19] were 26.6% and -9.88% (active), respectively.

`NC(CSC(c1ccccc1)(c1ccccc1)c1cccc2ccccc12)C(=O)O` (configuration not stated): the growth was 98.6% in test [1]; 88% in test [2]; 82.7% in test [3]; 84.3% in [4]; 115% in test [5]; 97.4% in test [6]. Further, the growth was 89.9% in test [7]; 100% in test [8]; 86.2% in [9]; 88.1% in test [10]; 112% in test [11]; 89.2% in test [12]. Moreover, the growth was 95.1% in [13]; 101% in test [14]; 95.4% in [15]; 106% in test [16]; 98.1% in [20]; 98.6% in test [17]. Moreover, the figures for the growth in test [18] and in [19] were 92.5% and 97.6%, respectively.

As for `Cc1cc(Cl)ccc1Nc1nc(C(F)(F)F)ccc1C(=O)N/N=C/c1cccc(O)c1`, the growth was 16% in test [1]; 20.8% in test [2]; 52.3% in test [3]; 6.02% (active) in test [4]; 85.9% in [5]; 28.3% in [6]. For the same compound, the growth in test [7] is 25.5%; in test [8], -41.5% (active); in test [9] it was 4.04% (active); in test [10], 3.63% (active); in test [11], -13% (active); in [12], 24.1%. The growth in test [13] was 62.6%; in test [14], 51.1%; in [15], 33.8%; in [16], 38.8%; in test [20], 27.7%; in [17] it was 35.9%. The growth is -17.5% (active) in test [18] and 26.6% in test [19].

Consider `Cc1ccc(C(=O)C2C(=O)C3CCC2C3)cc1` (configuration not stated), for which the growth in [1] was 111%; in test [2] it was 98.5%; in test [3] it was 97.3%; in [4], 90.2%; in test [5], 111%; in test [6], 100%. Besides, the growth is 96.1% in test [7]; 109% in test [8]; 96.3% in test [9]; 105% in test [10]; 129% in [11]; 99.3% in test [12]. Further, the growth in [13] is 100%; in test [14] it was 99%; in test [15] it was 102%; in [16] it was 107%; in test [20] it was 113%; in test [17] it was 107%. Besides, the values for the growth in test [18] and in test [19] were 106% and 99.3%, respectively.

In the case of `CC(C1=C(CN(C(=O)Cc2cn(-c3ccccc3)nc2-c2ccc(Cl)cc2)C(C)C)Cc2ccccc21)c1ccccn1` (configuration not stated), the growth is 53% in test [1]; 41% in test [2]; 77% in test [3]; 27.4% in [4]; 70.3% in test [5]; 60.4% in [6]. Also, the growth in test [7] is 40.9%; in test [8], 50.6%; in test [9], 53.3%; in [10], 29.3%; in test [11], 37.4%; in [12] it was 36.5%. Further, the growth in test [13] was 81.7%; in test [14], 85%; in test [15], 54.8%; in [16], 65.4%; in [17], 62.4%; in test [18], 80.7%. Also, in test [19], the growth is 61.1%.
